Data: publication PMC7826789 (International Journal of Molecular Sciences, 2021)

## Cc1ccc(CNC(=O)N2CCC[C@]3(CCN(Cc4ccc(Cl)c(Cl)c4)C3)C2)cc1 [GSK2850163]
ERN1
  Kinases covered: ERN1

## CCCNC(=O)c1ccc(Nc2ncc(C(F)(F)F)c(Nc3ccccc3C(C)=O)n2)c(Br)c1 [BI00801818]
FAK
  Kinases covered: FAK

## CNC(=O)c1c(F)cccc1Nc1nc(Nc2cc3c(cc2OC)CCN3C(=O)CN(C)C)nc2[nH]ccc12 [GSK1838705]
FER
  Kinases covered: FER

## CCc1cc(Nc2nccc(-c3c(-c4ccc(OC)c(C(=O)Nc5c(F)cccc5F)c4)nc4ccccn34)n2)c(OC)cc1N1CCC(N2CCN(S(C)(=O)=O)CC2)CC1 [GSK1904529]
FER
  Kinases covered: FER
FRK
  Kinases covered: FRK

## COc1cc(OC)cc(-c2cc3cnc(N)nc3nc2NC(=O)NC(C)(C)C)c1 [PFE-PKIS 3]
FGFR1
  Kinases covered: FGFR1

## COc1cc2c(cc1OC)C(=C(Nc1ccccc1)c1cccc(CN)c1)C(=O)N2 [BIBF0846CL]
FLT3
  Kinases covered: FLT3

## Cn1ccc2ncnc(Oc3ccc(NC(=O)Nc4ccccc4)cc3)c21 [TPKI-69]
FLT3
  Kinases covered: FLT3

## COc1cc(N2CCN(C)CC2)ccc1Nc1ncc2c(n1)N(C)c1ccccc1C(=O)N2 [XMD8-87]
FRK
  Kinases covered: FRK

## c1ccc(-c2cc3ccncc3cc2OC2CCNCC2)cc1 [GSK1122999]
GSG2
  Kinases covered: GSG2
IKBKB
  Kinases covered: IKBKB

## COc1cc2ncnc(Nc3cccc(Cl)c3F)c2cc1O[C@H]1CC[C@H]([C@@H]2NCCNC2=O)CC1 [BI00133844]
HCK
  Kinases covered: HCK

## COc1ccc2c(-c3ccnc(Nc4cccc(OC(F)(F)F)c4)n3)cnn2n1 [GW810372X]
HIPK1
  Kinases covered: HIPK1

## CCOc1ccc2c(-c3ccnc(Nc4cccc(C(F)(F)F)c4)n3)cnn2n1 [GW811761X]
HIPK2
  Kinases covered: HIPK2
HIPK3
  Kinases covered: HIPK3

## COC[C@@H](C)N[C@H]1CC[C@H](Nc2cc(-c3cccc(NCC4(C#N)CCOCC4)n3)c(Cl)cn2)CC1 [NVP-2]
HIPK4
  Kinases covered: HIPK4

## CCCc1cc(N2CCCN(C)CC2)nc2sc3c(N)ncnc3c12 [BI00604564]
Haspin
  Kinases covered: Haspin

## Cc1cc(NC(=O)c2cccc(NC(=O)/C=C/CN(C)C)c2)ccc1Nc1nccc(-c2cccnc2)n1 [JNK-IN-7]
ICK
  Kinases covered: ICK

## CCC(NN(C)C)=C1C(=O)Nc2ccc(C(C)=O)cc21 [BI00036838]
ICK
  Kinases covered: ICK
